{"source": "the supplement of paper PMC13380429", "data": [{"tested_on": "Vero E6 infected with SARS-CoV-2", "assay": "inhibition of SARS-CoV-2 cytopathic effect; higher = more antiviral protection, active = above 15", "details": "100 nM; 48 h", "values": [{"smiles": "O=C(O)Cc1ccc(OCCNC[C@H](O)c2ccccc2)cc1", "inhibition of SARS-CoV-2 cytopathic effect": "0.37% (inactive)"}, {"smiles": "C[N+]1(C)CCCC(OC(=O)C(O)(c2ccccc2)c2ccccc2)C1", "note": "(stereo not given) [mepenzolate]", "inhibition of SARS-CoV-2 cytopathic effect": "-3.53% (inactive)"}, {"smiles": "O=P(O)(O)C(O)(Cc1cnc2ccccn12)P(=O)(O)O", "note": "[minodronic-acid]", "inhibition of SARS-CoV-2 cytopathic effect": "-0.4% (inactive)"}, {"smiles": "COc1ccc2cccc(N3CCN(CCNC(=O)c4ccc(F)cc4)CC3)c2c1", "inhibition of SARS-CoV-2 cytopathic effect": "0.77% (inactive)"}, {"smiles": "CO/N=C(\\C(=O)N[C@@H]1C(=O)N2C(C(=O)OCOC(=O)C(C)(C)C)=C(/C=C\\c3scnc3C)CS[C@H]12)c1csc(N)n1", "note": "[cefditoren-pivoxil]", "inhibition of SARS-CoV-2 cytopathic effect": "-2.07% (inactive)"}, {"smiles": "Cc1ccc(-c2csc3ncnc(SCCC(=O)O)c23)cc1", "inhibition of SARS-CoV-2 cytopathic effect": "-1.26% (inactive)"}, {"smiles": "Cn1c2c(c3ccccc31)CCNCC2", "inhibition of SARS-CoV-2 cytopathic effect": "-0.51% (inactive)"}, {"smiles": "CCOC(=O)c1ccc(C#Cc2ccc3c(c2)C(C)(C)CCS3)nc1", "note": "[tazarotene]", "inhibition of SARS-CoV-2 cytopathic effect": "1.7% (inactive)"}, {"smiles": "C[C@H](CCC(=O)O)[C@H]1CC[C@H]2[C@@H]3[C@@H](O)C[C@@H]4C[C@H](O)CC[C@]4(C)[C@H]3CC[C@]12C", "note": "[ursodiol]", "inhibition of SARS-CoV-2 cytopathic effect": "3.56% (inactive)"}, {"smiles": "Nc1nc(OCC2CCCCC2)c2nc[nH]c2n1", "inhibition of SARS-CoV-2 cytopathic effect": "-3.55% (inactive)"}, {"smiles": "CNC1CC(c2ccc(Cl)c(Cl)c2)c2ccccc21", "note": "(stereo not given) [indatraline]", "inhibition of SARS-CoV-2 cytopathic effect": "0.7% (inactive)"}, {"smiles": "CCCN(CCC)CCc1cccc2c1CC(=O)N2", "note": "[ropinirole]", "inhibition of SARS-CoV-2 cytopathic effect": "-1.05% (inactive)"}, {"smiles": "OC(CCN1CCCCC1)(c1ccccc1)C1CC2C=CC1C2", "note": "(stereo not given) [biperiden]", "inhibition of SARS-CoV-2 cytopathic effect": "0.23% (inactive)"}, {"smiles": "O=C([O-])c1ccccn1.O=C([O-])c1ccccn1.O=C([O-])c1ccccn1.[Cr+3]", "note": "[chromium-picolinate]", "inhibition of SARS-CoV-2 cytopathic effect": "1.3% (inactive)"}, {"smiles": "CN1[C@@H]2C[C@@H](O)C[C@H]1[C@@H]1O[C@@H]12", "note": "[scopine]", "inhibition of SARS-CoV-2 cytopathic effect": "-0.08% (inactive)"}, {"smiles": "O=c1nc2ccccc2c2n1CC(CN1CCN(c3ccccc3)CC1)N2", "note": "(stereo not given)", "inhibition of SARS-CoV-2 cytopathic effect": "2.83% (inactive)"}, {"smiles": "CC(C)NCC(O)COc1cccc2[nH]ccc12", "note": "(stereo not given) [pindolol]", "inhibition of SARS-CoV-2 cytopathic effect": "0.95% (inactive)"}, {"smiles": "O=C(O)Cc1ccc(CCNS(=O)(=O)c2ccc(Cl)cc2)cc1", "note": "[daltroban]", "inhibition of SARS-CoV-2 cytopathic effect": "-1.18% (inactive)"}, {"smiles": "NC[C@H]1O[C@H](O[C@H]2[C@H](O[C@@H]3O[C@H](CO)[C@@H](O)[C@H]3O)[C@@H](O)[C@H](N)C[C@@H]2N)[C@H](N)[C@@H](O)[C@@H]1O", "note": "[ribostamycin-sulfate]", "inhibition of SARS-CoV-2 cytopathic effect": "-0.77% (inactive)"}, {"smiles": "CC12CCC(C(=O)N(CCCCN3CCN(c4ccccn4)CC3)C1=O)C2(C)C", "note": "(stereo not given) [piricapiron]", "inhibition of SARS-CoV-2 cytopathic effect": "-1.87% (inactive)"}, {"smiles": "COc1cccc(C=NCCN=Cc2cccc(OC)c2[O-])c1[O-].[Cl-].[Mn+3]", "inhibition of SARS-CoV-2 cytopathic effect": "0.89% (inactive)"}, {"smiles": "CC(=O)Nc1nnc(S(N)(=O)=O)s1", "note": "[acetazolamide]", "inhibition of SARS-CoV-2 cytopathic effect": "-1.3% (inactive)"}, {"smiles": "CC(=O)Nc1ccc(CC(=O)O)cc1", "note": "[actarit]", "inhibition of SARS-CoV-2 cytopathic effect": "0.35% (inactive)"}, {"smiles": "Fc1ccc(C(OCCN2CCN(CCCc3ccccc3)CC2)c2ccc(F)cc2)cc1", "note": "[vanoxerine]", "inhibition of SARS-CoV-2 cytopathic effect": "2.06% (inactive)"}, {"smiles": "Cc1cccc(Cc2c[nH]cn2)c1C", "note": "[detomidine]", "inhibition of SARS-CoV-2 cytopathic effect": "1.67% (inactive)"}, {"smiles": "O=C(NS(=O)(=O)c1ccc(Br)s1)c1ccc(Cl)cc1Cl", "note": "[tasisulam]", "inhibition of SARS-CoV-2 cytopathic effect": "0.94% (inactive)"}, {"smiles": "Oc1ccc2c3c1O[C@H]1[C@@H](O)CC[C@@]4(O)[C@@H](C2)N(CC2CCC2)CC[C@]314", "note": "[nalbuphine]", "inhibition of SARS-CoV-2 cytopathic effect": "0.27% (inactive)"}, {"smiles": "CN1C(C)(C)CCCC1(C)C", "note": "[pempidine]", "inhibition of SARS-CoV-2 cytopathic effect": "-4.34% (inactive)"}, {"smiles": "O=C(O)c1cc(=O)c2c(OCC(O)COc3cccc4oc(C(=O)O)cc(=O)c34)cccc2o1", "note": "[cromoglicic-acid]", "inhibition of SARS-CoV-2 cytopathic effect": "-1.5% (inactive)"}, {"smiles": "O=C(O)[C@H]1CC[C@H](c2cc3cccnc3c(-c3cccc(F)c3)n2)CC1", "inhibition of SARS-CoV-2 cytopathic effect": "-0.1% (inactive)"}, {"smiles": "C=CCNc1ncnc2ccc(Br)cc12", "inhibition of SARS-CoV-2 cytopathic effect": "4.33% (inactive)"}, {"smiles": "CCN(CC)CCOCCOC(=O)C(CC)(CC)c1ccccc1", "note": "[oxelaidin]", "inhibition of SARS-CoV-2 cytopathic effect": "0.38% (inactive)"}, {"smiles": "CCOc1ccc(-c2ccc(Cn3c(CC(C)(C)C(=O)O)c(SC(C)(C)C)c4cc(OCc5ccc(C)cn5)ccc43)cc2)cn1", "inhibition of SARS-CoV-2 cytopathic effect": "-0.84% (inactive)"}, {"smiles": "COc1ccccc1Oc1c(NS(=O)(=O)c2ccc(C)cn2)nc(-c2ccncc2)nc1OC", "inhibition of SARS-CoV-2 cytopathic effect": "1.19% (inactive)"}, {"smiles": "Cc1cc(NC(=O)C(c2ccccc2)N2CCCc3ccccc32)no1", "note": "(stereo not given)", "inhibition of SARS-CoV-2 cytopathic effect": "1.85% (inactive)"}, {"smiles": "C=C1/C(=C\\C=C2/CCC[C@]3(C)[C@@H]([C@H](C)/C=C/C=C/C(O)(CC)CC)CC[C@@H]23)C[C@@H](O)C[C@@H]1O", "note": "[seocalcitol]", "inhibition of SARS-CoV-2 cytopathic effect": "-0.09% (inactive)"}, {"smiles": "COc1cccc(-n2nc(C(=O)O)cc2-c2ccc(C3CCCCC3)c(Cl)c2)c1", "inhibition of SARS-CoV-2 cytopathic effect": "2.64% (inactive)"}, {"smiles": "COc1ccc(CNC(=O)c2sc3nc(C)cc(C)c3c2N)cc1", "inhibition of SARS-CoV-2 cytopathic effect": "2.17% (inactive)"}, {"smiles": "CNc1cc2c(Nc3cccc(Br)c3)ncnc2cn1", "inhibition of SARS-CoV-2 cytopathic effect": "-1.36% (inactive)"}, {"smiles": "CCCNC(=O)NS(=O)(=O)c1ccc(Cl)cc1", "note": "[chlorpropamide]", "inhibition of SARS-CoV-2 cytopathic effect": "-1.08% (inactive)"}]}]}
